In PubChem BioAssay AID1645883 (National Center for Advancing Translational Sciences (NCATS), 2021):
Several values for one entry are separate records, joined by “and”; a condition that tells them apart may be missing. Identical values can stand only once. In all, about 16,000 compounds went through this assay and about 160 (1%) were called active. Another 8% or so got no clear call; they are omitted. The entries come from a sample that favours actives as a whole. Values without a mark were called inactive. Calls follow the shape of the dose curve; as a rule, active = well fitted activation curve with a large enough effect; inconclusive = small, poorly fitted or top-dose-only effect; inactive = no such curve, though single readings can be large or run the other way.

target: Rap guanine nucleotide exchange factor 3 (Homo sapiens) (UniProt O95398); assay: Validation qHTS for agonist of cAMP-regulated guanine nucleotide exchange factor 3 (EPAC1); details: EPAC1 Rap1b BODIPY-GDP exchange, fluorescence; max response: stronger effect = higher value, percent of cAMP control response; also: nearly all actives have a fitted effect of over 70% in size
Excerpt: Assay Provider (PI): Xiaodong Cheng Ph.D.
The University of Texas Medical Branch, […], TX
In multi-cellular eukaryotic organisms, the effects of cAMP are transduced by two ubiquitously-expressed intracellular cAMP receptors, the classic protein kinase A/cAMP-dependent protein kinase (PKA/cAPK) and the more recently discovered exchange protein directly activated by cAMP/cAMP-regulated guanine nucleotide exchange factor (EPAC/cAMP-GEF). Both PKA and EPAC are ubiquitously expressed in all tissues, and an increase in intracellular cAMP levels will lead to the activation of both PKA and EPAC. Therefore, careful dissections of the individual role and relative contribution of EPAC and PKA within the overall cAMP signaling in various model systems are critical for further elucidating the mechanism of cAMP signaling. To date no EPAC-specific antagonists and agonist, as well as isoform-specific agonists have been reported, and developing EPAC-specific pharmacological probes to determine the physiological functions that EPAC play in the overall cAMP-mediated signaling remains a major challenge within the research field. Furthermore, identified regulators of EPAC may lead to new mechanism-based therapeutic strategies specifically targeting the EPAC / cAMP-signaling components as EPAC has been implicated to play important roles in major human pathological conditions such as diabetes, heart disease, and cancer.
This qHTS will be used to screen the Molecular Libraries Small Molecule Repository (MLSMR) as a concentration-titration series using the NCGC unique quantitative screening (qHTS) platform to find activators for EPAC1. In addition, this assay will also be used as a counterscreen for the EPAC2 qHTS. This fluorescent based assay is developed and validated for EPAC1 that measures exchange using EPAC effector Rap1 complex with BODIPY-GDP, a GDP analog with a tethered fluorophores. Activators are identified by monitoring the change in fluorescence signal as the exchanged free BODIPY-GDP has a reduced fluorescence compared to Rap1-bound BODIPY-GDP. Increase in signal (activation) is the desired outcome for the EPAC1 agonist while no activity in this assay is desired for the EPAC2 agonist counterscreen.
[1] de Rooij, J., Zwartkruis, F. J., Verheijen, M. H., Cool, R. H., Nijman, S. M., Wittinghofer, A., and Bos, J.L. (1998) Nature 396, 474-477.
Briefly, three uL of reagents (100 nM EPAC1, 250 nM RAP1B-BODIPY-GDP, 50 uM GDP) were dispensed into a 1536-well Greiner black solid-bottom medium binding assay plate. Controls and test compounds (23 nL) were transferred to the plate via a Kalypsys pin tool equipped with a 1536-pin array. The plates were centrifuged at 1,000 rpm for 15 seconds followed by 5 minute incubation at room temperature. The assay plates were read at 5 minute intervals for 30 minutes in the ViewLux plate reader using 480nm excitation and 540nm emission filters. The results were normalized to the agonist positive control of 6.5 mM cAMP.
% is scaled to controls: 0 for no effect and ±100 for the full control effect; potency is read from the fitted curve at half-maximal effect.

Rap guanine nucleotide exchange factor 3 (Homo sapiens), sequence (O95398 whole entry, looked up): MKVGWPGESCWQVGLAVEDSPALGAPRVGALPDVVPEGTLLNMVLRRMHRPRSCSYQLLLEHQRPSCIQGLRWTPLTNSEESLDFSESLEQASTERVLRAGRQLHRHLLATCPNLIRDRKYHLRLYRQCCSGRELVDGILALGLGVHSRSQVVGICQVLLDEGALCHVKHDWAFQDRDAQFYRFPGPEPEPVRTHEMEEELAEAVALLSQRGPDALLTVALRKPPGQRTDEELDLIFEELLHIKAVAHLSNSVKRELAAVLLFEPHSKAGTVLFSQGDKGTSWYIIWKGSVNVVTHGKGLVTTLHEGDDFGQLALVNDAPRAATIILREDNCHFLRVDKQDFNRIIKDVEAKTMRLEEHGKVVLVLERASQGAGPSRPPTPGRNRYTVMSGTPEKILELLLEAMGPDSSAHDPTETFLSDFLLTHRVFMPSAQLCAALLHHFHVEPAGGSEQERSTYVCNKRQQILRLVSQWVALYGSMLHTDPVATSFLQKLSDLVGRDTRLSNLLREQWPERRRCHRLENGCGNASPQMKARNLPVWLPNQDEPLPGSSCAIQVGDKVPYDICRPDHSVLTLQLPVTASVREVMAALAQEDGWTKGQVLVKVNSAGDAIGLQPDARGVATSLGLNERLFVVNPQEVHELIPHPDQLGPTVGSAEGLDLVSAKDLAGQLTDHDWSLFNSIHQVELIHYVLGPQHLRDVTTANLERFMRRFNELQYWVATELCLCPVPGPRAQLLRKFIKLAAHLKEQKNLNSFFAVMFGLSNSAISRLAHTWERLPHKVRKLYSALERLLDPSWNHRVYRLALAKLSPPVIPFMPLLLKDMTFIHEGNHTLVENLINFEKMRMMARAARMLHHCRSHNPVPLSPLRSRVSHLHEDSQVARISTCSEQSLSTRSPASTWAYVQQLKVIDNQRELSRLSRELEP

SMILES | max response | Potency
O=c1c(-c2cc(F)cc(F)c2)nc2cnc(Oc3ccccc3)nc2n1C[C@H]1CCCO1 | -26.8% | –
Cc1cnc(CNc2ncncc2-c2ccccc2Cl)cn1 | 13% | –
CCCCCCCCCCCC(=O)O[C@H](CC(=O)O)C[N+](C)(C)C | -21.3% | –
O=C(c1cc(C(F)(F)F)cc(C(F)(F)F)c1)N1CCC2(CCCN(c3ccccn3)C2)CC1 | -45% | –
CC1=C(/C=C/C(C)=C/C=C/C(C)=C/C=C/C=C(C)/C=C/C=C(C)/C=C/C2=C(C)CCCC2(C)C)C(C)(C)CCC1 | -9% | –
O=C(c1ccco1)N1CCC[C@@]2(CCN(Cc3nccs3)C2)C1 | -63.4% | –
Cc1cc(-c2ccnc(-n3ncc(C(=O)NC(C)(C)CO)c3C3CC3)n2)c(C)s1 | 5.17% | –
CN(C)c1ccc(/C=C/C=C/c2ccnc3ccccc23)cc1 | – | 112 µM (active)
Oc1ccc(Cl)c2c1CCC2 | -17.9% | –
c1ccc2c(Nc3ccncc3)nc(-c3ccoc3)nc2c1 | -4.89% | –
CC(C)NC(=O)N1CC[C@@]2(CCCN(C(=O)c3cccc(F)c3)C2)C1 | 17.8% | –
COc1ccc2[nH]cc(CCNc3cc(-c4ccccc4CN(C)C)ncn3)c2c1 | -42% | –
Nc1nc(/C(=C/CC(=O)O)C(=O)N[C@@H]2C(=O)N3C(C(=O)O)=CCS[C@H]23)cs1 | 13.2% | –
CCC1CN(CCNC(=O)c2ccsc2)Cc2cc(OC)ccc2O1 (configuration not stated) | 4.39% | –
COCC(=O)N1CCC2(CCCN(c3ccccc3)C2)CC1 | -14.6% | –
CCC1CN(CCNC(=O)c2cccnc2C)Cc2cc(OC)ccc2O1 (configuration not stated) | 1.97% | –
CN(Cc1ccco1)c1cc(-c2ccccc2C(F)(F)F)ncn1 | 17% | –
COc1ccc(C2CC(=O)c3c(O)cc(OC4OC(COC5OC(C)C(O)C(O)C5O)C(O)C(O)C4O)cc3O2)cc1O (configuration not stated) | -7.79% | –
O=S1(=O)CCOC[C@H](Cc2ccccc2)N1Cc1ccccc1Br | 21.5% | –
COc1cc(=O)n2c(c1C(=O)NC(C)c1ccco1)CCN(C(=O)c1cn3ccc(C)cc3n1)CC2 (configuration not stated) | -8.43% | –
c1ccc2nc(C3=NCCN3)cnc2c1 | 0.273% | –

SMILES | max response | Potency
Cc1cccc(CN2Cc3cccc4c3[C@H](C=CC4)CC2=S)c1 | 29.3% | –
COc1cc2c(cc1OC)[C@@H](Cc1cc(OC)c(OC)c(OC)c1)[N+](C)(CCCOC(=O)CC/C=C/CCC(=O)OCCC[N+]1(C)CCc3cc(OC)c(OC)cc3[C@H]1Cc1cc(OC)c(OC)c(OC)c1)CC2 (some centres not stated) | -11.5% and 6.58% | –
COC(C)C(C(=O)OCC1=CCN2CC[C@H](O)[C@@H]12)C(C)C (some centres not stated) | 5.22% | –
CCS(=O)(=O)Nc1cc(C(=O)N2C[C@@H](C)O[C@@H](C)C2)c2c(c1)nc(-c1ccccc1)n2C | 19.2% | –
CCCCCCCC/C=C\CCCCCCCC(=O)OC[C@H](CO)OC(C)=O | -42.9% | –
COc1ccc(CNc2ncncc2-c2ccccc2OC)c(OC)c1 | -21.3% | –
O=C(Nc1ccc(O)cc1)c1ccccc1O | 7.12% | –
CN1CC[C@H](c2c(O)cc(O)c3c(=O)cc(-c4ccccc4Cl)oc23)[C@H](O)C1 | -89% | –
O=C(c1ccc(F)cc1)C1CCN(CCCCc2ccccc2)CC1 | -5.39% | –
O=c1cc(-c2ccc(O)c(O)c2)oc2cccc(O)c12 | 8.34% | –
O=P(O)(O)OC[C@H](O)CO | -11.2% | –
NC(=O)C(=O)N/N=C/c1ccc([N+](=O)[O-])o1 | -37.2% | –
CC(=O)OC1CCC2(O)CC1(C)CCC1C2CC1(C)C (configuration not stated) | -18.2% | –
CCOC(=O)N1CCC(N2CCOc3ccc(CN4CCC(O)(c5cccnc5)CC4)cc3C2)CC1 | -5.78% | –
Nc1ccc2c3c(cccc13)C(=O)NC2=O | – | 7.08 µM (active)
CN1CC(O)c2cc(N=NC(N)=O)c(O)cc21 (configuration not stated) | -6.9% | –
COCCNc1ccnc(-c2cccc(NS(C)(=O)=O)c2)n1 | -9.71% | –
Fc1cccc(/C=N\N=C/c2cccc(F)c2)c1 | -1.27% | –
Cc1cn(C2OC[C@@H](O)[C@@H]2CO)c(=O)[nH]c1=O (some centres not stated) | -10% | –
COC(=O)N1CCC[C@@]2(CCN(C(=O)NC(C)C)C2)C1 | -60.9% | –
Cc1ccc(/C(=C/CN2CCCC2)c2ccccn2)cc1 | -20.9% | –

SMILES | max response | Potency
CC(C)NC(=O)N1CCCC2(CCN(C(=O)c3cccn3C)CC2)C1 | -48.1% | –
O=C(c1cc(C(F)(F)F)cc(C(F)(F)F)c1)N1CCC2(CCCN(Cc3ccncc3)C2)CC1 | -115% | –
C=C1C(=CC=C2CCC[C@]3(C)[C@@H]([C@H](C)C=C[C@H](C)C(C)C)CC[C@@H]23)C[C@@H](O)C[C@@H]1O | -167% | –
CCc1nc2cc(C(=O)NCC3CCS(=O)(=O)C3)cc(NC(=O)c3ccccc3OC)c2n1C (configuration not stated) | -13.5% | –
O=C(OCCN1CCOCC1)C1(c2ccccc2)CCCCC1 | 0.319% and -0.482% and -4.96% | –
Cc1ccc(C(=O)Nc2cccc(-c3nc(CNC(=O)c4ccccc4-n4cccn4)c(C)o3)c2)s1 | -3.18% | –
CC1CC2C3CCC4=CC(=O)C=C[C@]4(C)[C@@]3(F)[C@@H](O)C[C@]2(C)[C@@]1(O)C(=O)CO (some centres not stated) | 3.48% | –
COc1ccccc1CNc1cc(-c2ccccc2CN(C)C)ncn1 | -35.4% | –
O=C1NS(=O)(=O)c2ccccc21 | -6.7% and 22.2% | –
C[C@H]1C[C@H]2[C@@H]3CCC4=CC(=O)C=C[C@]4(C)[C@@H]3C(=O)C[C@]2(C)[C@@]1(O)C(=O)CO | 0.445% | –
COc1ccc(/C=C2\NC(=O)[C@@H]3Cc4ccccc4CN3C2=O)cc1 | 5.8% | –
O=C(CCN1Cc2ccccc2OC(c2ccccc2)C1)N[C@@H]1CS(=O)(=O)C[C@H]1O (some centres not stated) | 0.897% | –
O=C(c1ccncc1)N1CCC2(CCN(Cc3cc(C(F)(F)F)cc(C(F)(F)F)c3)CC2)CC1 | -125% | –
COc1ccccc1C(=O)N[C@@H]1c2ccccc2C2(CCN(Cc3nc(C(C)C)cs3)CC2)[C@H]1O | 12.9% | –
CC(=O)OC[C@H]1O[C@@H](O[C@H]2[C@H](O)[C@@H](OC(=O)c3ccccc3C(=O)O)[C@H](O)O[C@@H]2COC(C)=O)[C@H](O)[C@@H](OC(=O)c2ccccc2C(=O)O)[C@@H]1O | -29.6% | –
CC1(C)[C@@H]2CC[C@@]1(C)[C@H](OC(=O)CSC#N)C2 | -10.5% | –
N#Cc1cc2[nH]c(=O)c(=O)[nH]c2cc1[N+](=O)[O-] | 0.579% | –
O=S1(=O)CCO[C@H]2Cc3ccccc3[C@H]2N1Cc1ccccc1 | 7.53% | –
CNc1cc(-c2c(C)noc2C)ncn1 | 2.2% | –
COc1ccc(-c2nc3cnc(OC)nc3n(Cc3ccc(F)cc3)c2=O)cc1 | -45.5% | –
Cc1c(C(=O)NCC2CCCN(C)C2)cnn1-c1nccc(-c2ccco2)n1 (configuration not stated) | -6.37% | –

SMILES | max response | Potency
O=C(C[n+]1ccncc1)c1ccc2c(c1)CCCC2 | -14.9% | –
C=CC(C1=CC(=O)C=CC1=O)c1ccc(O)cc1 (configuration not stated) | 3.74% | –
C=C1C(=CC=C2CCC[C@@]3(C)[C@@H]2CC[C@H]3[C@H](C)CCCC(C)C)C[C@@H](O)C[C@@H]1O | -125% | –
Cc1csc(-c2coc3cc(O[C@@H]4O[C@H](CO)[C@@H](O)[C@@H](O)[C@H]4O)ccc3c2=O)n1 | -1.66% | –
Cc1cccc(C)c1NC(=O)NC1=CCCN1C | -23.6% | –
COC(=O)c1ccccc1C(=O)NCc1nc(N2CCCC2)c2cccc(C)c2n1 | -26.9% | –
O=C(O)CCCCCCCCc1cn(CN2C(=O)c3ccccc3C2=O)nn1 | 12.5% | –
N[C@H](C(=O)O)c1ccc(C(=O)O)c(O)c1 | -1.36% and -12.7% | –
COc1ccc(CN2CCOc3c(cc(-c4ncc(C(F)(F)F)cc4Cl)cc3OCC3CCCO3)C2)c(O)c1 (configuration not stated) | -26% | –
Cn1c(=O)c(CCc2ccccc2)nc2cnc(Nc3ccccc3)nc21 | -11% | –
COc1ccccc1-c1nc(NCc2cccs2)c2ccccc2n1 | -19.8% | –
CCCCCCCCCCCCCCCCO | -1.51% | –
COc1ccc(CNc2ncnc3ccc(-c4cccnc4)cc23)c(OC)c1 | -62.5% | –
O=c1c(-c2ccc(F)cc2)nc2cnc(N3CCOCC3)nc2n1-c1ccccc1 | -86.9% | –
CCCN(C/C=C\I)[C@@H]1CCc2cccc(O)c2C1 | -15.6% | –
CC1(C)S[C@@H]2[C@H](N=CN3CCCCCC3)C(=O)N2[C@H]1C(=O)O | -11.7% | –
CC(=O)N1CCC2(CC1)CCN(c1ccncc1)CC2 | -44.5% | –
Cn1cc(-c2nc3cncnc3n(-c3ccccc3)c2=O)c2ccccc21 | -219% | –
O=C(CN1Cc2ccccc2OC(c2ccccc2)C1)N1CCCCC1c1cccnc1 (configuration not stated) | 3.86% | –
